Source: PubChem BioAssay (EPA / NIEHS)
Active and inactive are the calls of the source. Rule for the calls: active = hit-call score of the fitted dose curve at least 0.9, where 1 is the maximum; inactive = score below 0.9.

Assays:
Details in all cases: mRNA level, 48 h; actives raise or lower the signal
[1] = read-out: Insulin-like growth factor-binding protein 1 (IGFBP1), IGFBP1 (gene 3484); assay: LTEA_HepaRG_IGFBP1: Life Technologies and Expression Analysis (LTEA) Assay for Insulin-like growth factor-binding protein 1 (IGFBP1) using HepaRG (AID 2283508)
Procedure, shortened: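 Thawed HepaRG cells are plated for 48 h, switched to serum-free induction medium, then dosed in duplicate for another 48 h (100 uM top, half-log steps). Lysates in RLT go to qRT-PCR, and gain or loss of signal is fitted relative to vehicle.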

[2] = read-out: Interleukin 6 (IL6), IL6 (gene 3569); assay: LTEA_HepaRG_IL6: Life Technologies and Expression Analysis (LTEA) Assay for Interleukin 6 (IL6) using HepaRG (AID 2283509)
Procedure, shortened: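 HepaRG cells exposed in duplicate for 48 h to eight half-log concentrations, top 100 uM, in 0.5% DMSO serum-free induction medium. mRNA measured by qRT-PCR, normalized to ACTB, GAPDH and POLR2A. Bidirectional fit versus DMSO.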

[3] = read-out: Interleukin 6 Receptor (IL6R), IL6R (gene 3570); assay: LTEA_HepaRG_IL6R: Life Technologies and Expression Analysis (LTEA) Assay for Interleukin 6 Receptor (IL6R) using HepaRG (AID 2283510)
Procedure, shortened: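 Differentiated human HepaRG cells, plated 48 h then switched to serum-free induction medium, were dosed in duplicate for 48 h at eight half-log concentrations up to 100 uM in 0.5% DMSO. IL6R mRNA quantified by qRT-PCR, normalized to ACTB/GAPDH/POLR2A; bidirectional fit versus DMSO.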

[4] = read-out: Potassium channel subfamily K member 1 (KCNK1), KCNK1 (gene 3775); assay: LTEA_HepaRG_KCNK1: Life Technologies and Expression Analysis (LTEA) Assay for Potassium channel subfamily K member 1 (KCNK1) using HepaRG (AID 2283511)
Procedure, shortened: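 Differentiated HepaRG cells, 48 h exposure in serum-free induction medium with 0.5% DMSO; 8 concentrations, half-log from 100 uM, duplicate. KCNK1 mRNA by qRT-PCR, normalized to ACTB, GAPDH, POLR2A; bidirectional fit vs DMSO.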

[5] = read-out: Keratin 19 (KRT19), KRT19 (gene 3880); assay: LTEA_HepaRG_KRT19: Life Technologies and Expression Analysis (LTEA) Assay for Keratin 19 (KRT19) using HepaRG (AID 2283512)
Procedure, shortened: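 KRT19 transcript levels, measured by Fluidigm qRT-PCR against three housekeeping genes, are fitted for gain or loss of signal relative to DMSO. Human HepaRG cells receive test chemicals (top 100 uM, half-log steps, 0.5% DMSO) for 48 hours.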

[6] = read-out: JUN Transcription Factor, JUN (gene 3725); assay: LTEA_HepaRG_JUN: Life Technologies and Expression Analysis (LTEA) Assay for JUN Transcription Factor using HepaRG (AID 2283513)
Procedure, shortened: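 Differentiated HepaRG cells were exposed to chemicals for 48 h in serum-free induction medium, 8 concentrations from 100 uM in half-log steps, 0.5% DMSO vehicle, in duplicate. JUN mRNA was quantified by TaqMan qRT-PCR, normalized to ACTB, GAPDH, POLR2A.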

[7] = read-out: Lipase C (LIPC), LIPC (gene 3990); assay: LTEA_HepaRG_LIPC: Life Technologies and Expression Analysis (LTEA) Assay for Lipase C (LIPC) using HepaRG (AID 2283514)
Procedure, shortened: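 HepaRG cells, 48 h after plating, treated in duplicate for 48 h in serum-free induction medium over 8 half-log concentrations from 100 uM, 0.5% DMSO. LIPC mRNA by TaqMan qRT-PCR normalized to ACTB/GAPDH/POLR2A; bidirectional fit versus DMSO.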

[8] = read-out: Lipoprotein lipase (LPL), LPL (gene 4023); assay: LTEA_HepaRG_LPL: Life Technologies and Expression Analysis (LTEA) Assay for Lipoprotein lipase (LPL) using HepaRG (AID 2283515)
Procedure, shortened: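 Differentiated HepaRG cells, plated 48 h, then exposed 48 h in serum-free induction medium to 8 concentrations (top 100 uM, half-log steps) in 0.5% DMSO, duplicate. LPL mRNA measured by qRT-PCR, normalized to ACTB, GAPDH and POLR2A.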

[9] = read-out: MicroRNA 122 (MIR122), gene 406906; assay: LTEA_HepaRG_MIR122: Life Technologies and Expression Analysis (LTEA) Assay for MicroRNA 122 (MIR122) using HepaRG (AID 2283516); note: the transcript read is the microRNA miR-122
Procedure, shortened: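 Differentiated human HepaRG cells were exposed 48 h in serum-free induction medium to eight half-log concentrations (top 100 uM, 0.5% DMSO). Transcript level was measured by TaqMan qRT-PCR, normalized to ACTB, GAPDH and POLR2A, and fitted bidirectionally versus DMSO.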

[10] = read-out: matrix metalloproteinase-10 (MMP10), MMP10 (gene 4319); assay: LTEA_HepaRG_MMP10: Life Technologies and Expression Analysis (LTEA) Assay for matrix metalloproteinase-10 (MMP10) using HepaRG (AID 2283517)
Procedure, shortened: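 Differentiated HepaRG cells in serum-free induction medium exposed 48 h in duplicate to 8-point half-log series up to 100 uM in 0.5% DMSO. mRNA quantified by qRT-PCR, normalised to ACTB, GAPDH, POLR2A; bidirectional fit versus DMSO.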

[11] = read-out: MYC, MYC (gene 4609); assay: LTEA_HepaRG_MYC: Life Technologies and Expression Analysis (LTEA) Assay for MYC using HepaRG (AID 2283518)
Procedure, shortened: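 HepaRG, ~100,000 cells/well, collagen I; 48 h plating; serum-free induction medium; 48 h dosing, duplicate, 100 uM top, half-log, 0.5% DMSO; total RNA → qRT-PCR MYC; gain/loss fit vs DMSO.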

[12] = read-out: matrix metalloproteinase-3 (MMP3), MMP3 (gene 4314); assay: LTEA_HepaRG_MMP3: Life Technologies and Expression Analysis (LTEA) Assay for matrix metalloproteinase-3 (MMP3) using HepaRG (AID 2283519)
Procedure, shortened: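 HepaRG cells (~100,000/well) in serum-free induction medium were dosed in duplicate for 48 h with an 8-point half-log series from 100 uM, 0.5% DMSO. MMP3 mRNA was quantified by Fluidigm TaqMan qRT-PCR, normalized to three housekeeping genes.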

[13] = read-out: Paternally Expressed 10 (PEG10), PEG10 (gene 23089); assay: LTEA_HepaRG_PEG10: Life Technologies and Expression Analysis (LTEA) Assay for Paternally Expressed 10 (PEG10) using HepaRG (AID 2283520)
Procedure, shortened: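 Differentiated HepaRG cells, plated 48 h then switched to serum-free induction medium, were exposed in duplicate for 48 h to eight half-log concentrations topping at 100 uM in 0.5% DMSO. PEG10 mRNA was quantified by TaqMan qRT-PCR, normalised to ACTB, GAPDH and POLR2A.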

[14] = read-out: Protein phosphatase 2A (PPP2R4), PTPA (gene 5524); assay: LTEA_HepaRG_PPP2R4: Life Technologies and Expression Analysis (LTEA) Assay for Protein phosphatase 2A (PPP2R4) using HepaRG (AID 2283522)
Procedure, shortened: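 Differentiated HepaRG cells in serum-free induction medium were exposed in duplicate for 48 h to eight concentrations, top 100 uM with half-log dilutions, in 0.5% DMSO. PPP2R4 mRNA was quantified by TaqMan qRT-PCR, normalized to ACTB, GAPDH and POLR2A.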

[15] = read-out: Phosphatase and tensin (PTEN), PTEN (gene 5728); assay: LTEA_HepaRG_PTEN: Life Technologies and Expression Analysis (LTEA) Assay for Phosphatase and tensin (PTEN) using HepaRG (AID 2283523)
Procedure, shortened: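 HepaRG cells, 48 h after plating, exposed in duplicate for 48 h in serum-free induction medium to 8 half-log concentrations up to 100 uM (0.5% DMSO). PTEN mRNA by qRT-PCR, normalized to ACTB, GAPDH, POLR2A; bidirectional fit versus DMSO.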

[16] = read-out: solute carrier (SLC22A1), SLC22A1 (gene 6580); assay: LTEA_HepaRG_SLC22A1: Life Technologies and Expression Analysis (LTEA) Assay for solute carrier (SLC22A1) using HepaRG (AID 2283524)
Procedure, shortened: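 Differentiated human HepaRG cells in serum-free induction medium, exposed 48 h in duplicate to 8-point half-log series from 100 µM top in 0.5% DMSO. SLC22A1 mRNA by TaqMan qRT-PCR normalized to ACTB, GAPDH, POLR2A; bidirectional fit versus DMSO.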

[17] = read-out: Pyruvate Dehydrogenase Kinase 4 (PDK4), PDK4 (gene 5166); assay: LTEA_HepaRG_PDK4: Life Technologies and Expression Analysis (LTEA) Assay for Pyruvate Dehydrogenase Kinase 4 (PDK4) using HepaRG (AID 2283525)
Procedure, shortened: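 HepaRG cells plated 48 h, then switched to serum-free induction medium and exposed in duplicate for 48 h to 8 half-log concentrations from 100 uM in 0.5% DMSO. PDK4 mRNA measured by qRT-PCR, normalized to ACTB, GAPDH and POLR2A; bidirectional fit versus DMSO.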

[18] = read-out: NAD(P)H dehydrogenase [quinone] 1 (NQO1), NQO1 (gene 1728); assay: LTEA_HepaRG_NQO1: Life Technologies and Expression Analysis (LTEA) Assay for NAD(P)H dehydrogenase [quinone] 1 (NQO1) using HepaRG (AID 2283526)
Procedure, shortened: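 Differentiated HepaRG cells, plated 48 h and then switched to serum-free induction medium, were exposed in duplicate for 48 h to 8-point half-log concentrations up to 100 uM in 0.5% DMSO. mRNA measured by qRT-PCR, normalized to ACTB, GAPDH, POLR2A; bidirectional fit versus DMSO.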

[19] = read-out: Nuclear factor erythroid 2-related factor 2 (Homo sapiens) (UniProt Q16236); assay: LTEA_HepaRG_NFE2L2: Life Technologies and Expression Analysis (LTEA) Assay for Nuclear factor erythroid 2-related factor 2 (NFE2L2) Transcription Factor using HepaRG (AID 2283527);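 note: TaqMan qRT-PCR transcript level normalised to ACTB GAPDH and POLR2A housekeeping genes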
Procedure, shortened: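 Differentiated human HepaRG cells, serum-free induction medium, exposed 48 h in duplicate to eight half-log concentrations up to 100 uM in 0.5% DMSO. NFE2L2 mRNA by Fluidigm TaqMan qRT-PCR, normalised to ACTB, GAPDH, POLR2A; bidirectional change versus DMSO.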

[20] = read-out: Nuclear factor NF-kappa-B p105 subunit (Homo sapiens) (UniProt P19838); assay: LTEA_HepaRG_NFKB1: Life Technologies and Expression Analysis (LTEA) Assay for Nuclear Factor Kappa B Subunit 1 (NFKB1) using HepaRG (AID 2283521)
Procedure, shortened: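 Differentiated human HepaRG cells in serum-free induction medium with 0.5% DMSO were exposed for 48 h to eight half-log concentrations, top 100 uM, in duplicate. NFKB1 mRNA measured by Fluidigm TaqMan qRT-PCR, normalised to ACTB, GAPDH and POLR2A; bidirectional fit versus DMSO.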

Measured: AC50

Sequence of Nuclear factor erythroid 2-related factor 2 (Homo sapiens) (Q16236 whole entry, looked up): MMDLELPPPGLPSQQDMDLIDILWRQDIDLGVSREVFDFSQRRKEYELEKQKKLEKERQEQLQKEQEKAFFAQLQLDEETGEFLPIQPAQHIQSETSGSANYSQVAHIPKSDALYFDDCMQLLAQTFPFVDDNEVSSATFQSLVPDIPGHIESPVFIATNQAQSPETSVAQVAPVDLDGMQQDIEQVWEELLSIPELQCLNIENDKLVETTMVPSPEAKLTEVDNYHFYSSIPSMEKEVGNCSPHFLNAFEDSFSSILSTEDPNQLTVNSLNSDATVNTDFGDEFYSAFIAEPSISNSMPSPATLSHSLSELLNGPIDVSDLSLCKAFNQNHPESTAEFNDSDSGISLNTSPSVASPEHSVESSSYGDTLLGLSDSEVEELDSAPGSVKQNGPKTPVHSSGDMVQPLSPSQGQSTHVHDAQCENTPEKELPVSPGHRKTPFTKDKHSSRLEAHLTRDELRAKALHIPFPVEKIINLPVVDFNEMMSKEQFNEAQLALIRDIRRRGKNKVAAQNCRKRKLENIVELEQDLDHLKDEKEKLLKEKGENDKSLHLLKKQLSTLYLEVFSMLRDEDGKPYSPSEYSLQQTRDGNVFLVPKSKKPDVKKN
Sequence of Nuclear factor NF-kappa-B p105 subunit (Homo sapiens) (P19838 whole entry, looked up): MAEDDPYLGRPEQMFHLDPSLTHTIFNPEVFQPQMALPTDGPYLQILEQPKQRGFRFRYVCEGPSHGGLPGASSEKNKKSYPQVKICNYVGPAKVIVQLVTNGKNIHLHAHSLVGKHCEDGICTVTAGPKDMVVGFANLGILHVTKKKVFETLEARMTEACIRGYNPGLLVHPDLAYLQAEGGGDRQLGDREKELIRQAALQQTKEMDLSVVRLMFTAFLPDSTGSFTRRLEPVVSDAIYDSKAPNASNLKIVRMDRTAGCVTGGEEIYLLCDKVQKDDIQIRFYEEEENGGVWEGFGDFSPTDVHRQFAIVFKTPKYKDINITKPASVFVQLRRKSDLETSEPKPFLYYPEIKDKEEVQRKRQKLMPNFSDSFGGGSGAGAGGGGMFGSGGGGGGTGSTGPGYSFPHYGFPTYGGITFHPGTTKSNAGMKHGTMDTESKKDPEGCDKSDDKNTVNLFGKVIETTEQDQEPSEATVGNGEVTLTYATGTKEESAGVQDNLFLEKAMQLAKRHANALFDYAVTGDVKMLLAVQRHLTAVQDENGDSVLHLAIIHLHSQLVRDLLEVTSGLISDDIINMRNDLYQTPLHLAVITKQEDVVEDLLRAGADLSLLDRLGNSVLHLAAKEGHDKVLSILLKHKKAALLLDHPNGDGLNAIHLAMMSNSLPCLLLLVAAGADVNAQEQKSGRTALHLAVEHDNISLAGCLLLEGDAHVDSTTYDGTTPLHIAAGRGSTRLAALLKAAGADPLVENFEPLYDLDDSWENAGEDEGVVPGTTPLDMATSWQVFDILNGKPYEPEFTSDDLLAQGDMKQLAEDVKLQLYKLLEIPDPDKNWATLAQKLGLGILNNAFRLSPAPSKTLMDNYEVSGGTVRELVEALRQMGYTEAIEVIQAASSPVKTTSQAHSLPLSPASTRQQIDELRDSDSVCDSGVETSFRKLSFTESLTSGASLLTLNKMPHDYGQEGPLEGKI

NCCO
not listed: [20]
inactive: all other assays above

Nc1ccc(S(=O)(=O)c2ccc(N)cc2)cc1
active: [20] 353 nM
not listed: [3]
inactive: all other assays above

CCCc1cc(=O)[nH]c(=S)[nH]1
not listed: [20]
inactive: all other assays above

Cc1ccc2ncccc2c1
inactive: all assays above

O=C(O)CCCCC(=O)O
inactive: all assays above

O=[N+]([O-])C(CO)(CO)CO
not listed: [19]
inactive: all other assays above

NCC1(Cc2noc(=O)[nH]2)CCCCC1
inactive: all assays above

CCCCCC(=O)O
inactive: all assays above

CCCCCCCCCCC
inactive: all assays above

Clc1cc(Cl)c(Cl)cc1Cl
inactive: all assays above

CCCCCCCCCCCCCCCCCC(=O)O
not listed: [17]
inactive: all other assays above

Cc1ccc(C)c(O)c1C
not listed: [3]
inactive: all other assays above

CCCCN(CCCC)CCCC
inactive: all assays above
